Of roughly 6,500 targets only a part is listed; those with a hit were picked by preference. About 2% of all pairs of compound and target were hits. A number with no mark means an inactive call.
Compound: COC(=O)C#Cc1ccccc1 [methyl 3-phenylpropiolate]
Test: log2 ratio of iodoacetamide-alkyne labeling of the cysteine site, DMSO over compound (competition); higher = stronger covalent engagement of the cysteine by the compound, active = 1 or more
Conditions: 500 µM; treatment time 1 h; system: HEK293T cell lysate
In short: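 Reporter intensities give each cysteine's log2 competition ratio as the mean of control channels over the mean of compound channels. The samples were HEK293T lysate (2 mg/mL) given vehicle or electrophile (500 µM, 1 h, ambient temperature), then iodoacetamide alkyne (1 h), followed by click coupling to sCIP-TMT reagents, pooling, trypsin digestion overnight at 37 °C, streptavidin enrichment, acid elution, Orbitrap Eclipse LC-MS/MS with FAIMS and FragPipe quantification. Duplicate channels and three replicates were run, and cysteines quantified in only one replicate were discarded.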

Sequence of UniProt P49915 (P49915 whole entry, looked up): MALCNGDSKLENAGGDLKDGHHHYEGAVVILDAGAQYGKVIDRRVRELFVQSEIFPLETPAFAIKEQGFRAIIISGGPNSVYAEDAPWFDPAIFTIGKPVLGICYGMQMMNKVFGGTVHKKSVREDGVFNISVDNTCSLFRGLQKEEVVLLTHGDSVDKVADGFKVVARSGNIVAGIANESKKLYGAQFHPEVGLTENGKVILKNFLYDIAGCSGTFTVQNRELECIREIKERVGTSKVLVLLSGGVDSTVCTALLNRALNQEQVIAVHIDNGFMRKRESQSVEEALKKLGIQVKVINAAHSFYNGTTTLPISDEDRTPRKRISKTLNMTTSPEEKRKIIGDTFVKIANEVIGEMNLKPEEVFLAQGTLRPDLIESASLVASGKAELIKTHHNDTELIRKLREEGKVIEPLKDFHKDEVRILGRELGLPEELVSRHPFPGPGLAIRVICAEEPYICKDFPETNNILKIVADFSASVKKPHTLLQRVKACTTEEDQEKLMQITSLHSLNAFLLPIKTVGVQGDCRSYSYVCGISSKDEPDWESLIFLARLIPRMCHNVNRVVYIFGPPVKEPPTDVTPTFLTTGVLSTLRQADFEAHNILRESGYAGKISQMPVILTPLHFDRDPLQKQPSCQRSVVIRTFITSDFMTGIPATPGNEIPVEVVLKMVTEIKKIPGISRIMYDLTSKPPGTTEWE
Sequence of UniProt P49069 (P49069 whole entry): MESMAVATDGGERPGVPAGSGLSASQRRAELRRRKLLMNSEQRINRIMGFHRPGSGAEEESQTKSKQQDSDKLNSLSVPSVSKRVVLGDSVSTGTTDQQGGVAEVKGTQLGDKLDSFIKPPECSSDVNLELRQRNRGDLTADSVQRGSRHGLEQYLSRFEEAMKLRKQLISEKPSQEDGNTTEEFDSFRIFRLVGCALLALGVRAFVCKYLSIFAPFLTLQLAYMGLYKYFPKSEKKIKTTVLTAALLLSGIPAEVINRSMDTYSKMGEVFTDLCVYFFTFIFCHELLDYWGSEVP
Sequence of UniProt P51116 (P51116 whole entry, looked up): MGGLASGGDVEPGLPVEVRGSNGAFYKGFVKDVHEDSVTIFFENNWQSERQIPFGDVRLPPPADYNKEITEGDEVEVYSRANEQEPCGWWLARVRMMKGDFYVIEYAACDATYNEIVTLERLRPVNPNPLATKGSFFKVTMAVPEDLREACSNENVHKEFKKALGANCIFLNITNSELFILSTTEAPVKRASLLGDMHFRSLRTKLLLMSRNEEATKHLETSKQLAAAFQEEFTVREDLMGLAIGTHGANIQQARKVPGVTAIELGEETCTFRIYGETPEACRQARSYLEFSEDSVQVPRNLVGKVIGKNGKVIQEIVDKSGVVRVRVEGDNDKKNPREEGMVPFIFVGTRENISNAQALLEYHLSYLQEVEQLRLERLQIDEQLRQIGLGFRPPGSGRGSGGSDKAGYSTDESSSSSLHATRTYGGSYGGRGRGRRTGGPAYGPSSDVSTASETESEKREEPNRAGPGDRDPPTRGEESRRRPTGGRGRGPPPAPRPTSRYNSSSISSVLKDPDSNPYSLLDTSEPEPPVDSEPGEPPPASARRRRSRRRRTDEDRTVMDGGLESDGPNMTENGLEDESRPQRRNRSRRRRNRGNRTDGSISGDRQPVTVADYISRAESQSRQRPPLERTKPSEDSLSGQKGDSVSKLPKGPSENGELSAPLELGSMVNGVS
Sequence of UniProt P13489 (P13489 whole entry, looked up): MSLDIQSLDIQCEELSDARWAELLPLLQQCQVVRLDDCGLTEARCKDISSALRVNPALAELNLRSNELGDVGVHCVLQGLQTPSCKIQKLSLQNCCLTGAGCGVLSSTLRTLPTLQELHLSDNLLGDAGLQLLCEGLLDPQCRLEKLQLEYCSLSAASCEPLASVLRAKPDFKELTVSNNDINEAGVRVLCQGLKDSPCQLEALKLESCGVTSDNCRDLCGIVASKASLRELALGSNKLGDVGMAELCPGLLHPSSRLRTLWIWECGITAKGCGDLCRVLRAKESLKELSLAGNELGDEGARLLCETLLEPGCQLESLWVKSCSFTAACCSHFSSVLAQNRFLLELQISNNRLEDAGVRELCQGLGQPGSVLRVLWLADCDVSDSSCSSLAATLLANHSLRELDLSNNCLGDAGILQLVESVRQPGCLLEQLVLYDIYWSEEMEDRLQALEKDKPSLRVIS
Sequence of UniProt P06733 (P06733 whole entry, looked up): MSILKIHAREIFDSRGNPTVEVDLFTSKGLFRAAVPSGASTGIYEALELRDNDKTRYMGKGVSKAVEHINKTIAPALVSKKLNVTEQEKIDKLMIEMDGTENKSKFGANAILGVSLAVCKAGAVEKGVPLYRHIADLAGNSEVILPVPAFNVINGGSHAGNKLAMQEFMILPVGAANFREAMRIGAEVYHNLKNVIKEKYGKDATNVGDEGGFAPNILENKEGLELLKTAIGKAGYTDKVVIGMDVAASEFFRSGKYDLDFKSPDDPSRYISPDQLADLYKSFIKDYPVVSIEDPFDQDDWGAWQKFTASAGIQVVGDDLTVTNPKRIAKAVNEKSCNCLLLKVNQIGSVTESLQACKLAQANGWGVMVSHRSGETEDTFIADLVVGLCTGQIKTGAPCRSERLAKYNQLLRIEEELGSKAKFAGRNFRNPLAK
Sequence of UniProt P30154 (P30154 whole entry): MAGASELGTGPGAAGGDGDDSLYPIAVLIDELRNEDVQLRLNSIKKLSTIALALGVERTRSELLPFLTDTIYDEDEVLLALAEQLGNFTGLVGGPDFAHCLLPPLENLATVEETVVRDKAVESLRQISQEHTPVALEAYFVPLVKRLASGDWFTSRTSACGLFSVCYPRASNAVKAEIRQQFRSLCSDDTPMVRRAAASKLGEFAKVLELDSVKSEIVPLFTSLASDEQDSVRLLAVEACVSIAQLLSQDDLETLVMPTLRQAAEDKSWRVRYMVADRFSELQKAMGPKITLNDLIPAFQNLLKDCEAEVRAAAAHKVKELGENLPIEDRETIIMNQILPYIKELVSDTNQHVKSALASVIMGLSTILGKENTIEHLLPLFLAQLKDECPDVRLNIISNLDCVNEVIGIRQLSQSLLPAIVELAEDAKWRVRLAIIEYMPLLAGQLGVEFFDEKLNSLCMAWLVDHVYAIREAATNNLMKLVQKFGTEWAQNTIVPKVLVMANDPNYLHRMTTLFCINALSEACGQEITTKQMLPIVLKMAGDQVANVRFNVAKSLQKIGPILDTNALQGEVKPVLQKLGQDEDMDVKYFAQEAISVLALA
Sequence of UniProt O95757 (O95757 whole entry, looked up): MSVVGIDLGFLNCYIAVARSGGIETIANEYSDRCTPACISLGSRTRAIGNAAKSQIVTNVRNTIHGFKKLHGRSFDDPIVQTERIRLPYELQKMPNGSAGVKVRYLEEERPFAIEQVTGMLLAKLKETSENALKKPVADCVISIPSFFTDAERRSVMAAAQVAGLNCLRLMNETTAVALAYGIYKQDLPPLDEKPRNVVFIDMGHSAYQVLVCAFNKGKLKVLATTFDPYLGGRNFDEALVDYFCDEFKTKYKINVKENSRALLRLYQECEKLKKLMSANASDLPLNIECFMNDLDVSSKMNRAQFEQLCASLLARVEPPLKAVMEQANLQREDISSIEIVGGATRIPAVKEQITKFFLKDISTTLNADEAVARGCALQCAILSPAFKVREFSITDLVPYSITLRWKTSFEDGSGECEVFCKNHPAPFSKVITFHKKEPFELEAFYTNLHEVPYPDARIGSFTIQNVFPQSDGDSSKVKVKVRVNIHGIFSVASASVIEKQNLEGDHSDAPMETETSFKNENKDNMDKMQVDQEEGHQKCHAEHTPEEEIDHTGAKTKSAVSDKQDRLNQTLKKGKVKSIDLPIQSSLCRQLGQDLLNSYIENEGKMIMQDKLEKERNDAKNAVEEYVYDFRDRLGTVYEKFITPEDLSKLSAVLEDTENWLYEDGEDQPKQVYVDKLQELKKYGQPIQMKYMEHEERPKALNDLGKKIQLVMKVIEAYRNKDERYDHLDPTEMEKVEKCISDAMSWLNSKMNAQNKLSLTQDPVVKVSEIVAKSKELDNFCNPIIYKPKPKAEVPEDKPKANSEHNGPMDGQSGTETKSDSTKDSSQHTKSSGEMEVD
Sequence of UniProt P25685 (P25685 whole entry, looked up): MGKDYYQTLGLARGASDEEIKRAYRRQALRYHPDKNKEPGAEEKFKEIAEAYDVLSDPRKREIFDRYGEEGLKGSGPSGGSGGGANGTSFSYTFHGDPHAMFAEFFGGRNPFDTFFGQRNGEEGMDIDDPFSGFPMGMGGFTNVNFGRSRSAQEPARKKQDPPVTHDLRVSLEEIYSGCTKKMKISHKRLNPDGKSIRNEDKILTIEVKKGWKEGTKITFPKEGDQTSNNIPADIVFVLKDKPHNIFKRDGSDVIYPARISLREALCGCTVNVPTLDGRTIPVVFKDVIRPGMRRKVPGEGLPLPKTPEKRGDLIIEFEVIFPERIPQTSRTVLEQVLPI
Sequence of UniProt P04075 (P04075 whole entry, looked up): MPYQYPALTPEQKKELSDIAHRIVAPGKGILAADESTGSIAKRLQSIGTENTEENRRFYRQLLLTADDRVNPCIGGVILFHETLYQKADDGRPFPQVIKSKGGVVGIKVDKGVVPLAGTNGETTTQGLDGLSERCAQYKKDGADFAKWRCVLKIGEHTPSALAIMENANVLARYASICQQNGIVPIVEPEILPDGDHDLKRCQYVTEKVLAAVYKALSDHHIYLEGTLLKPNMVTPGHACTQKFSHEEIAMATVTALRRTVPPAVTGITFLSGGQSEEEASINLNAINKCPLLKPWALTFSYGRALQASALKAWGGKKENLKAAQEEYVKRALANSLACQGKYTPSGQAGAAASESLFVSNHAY
Sequence of UniProt O95639 (O95639 whole entry, looked up): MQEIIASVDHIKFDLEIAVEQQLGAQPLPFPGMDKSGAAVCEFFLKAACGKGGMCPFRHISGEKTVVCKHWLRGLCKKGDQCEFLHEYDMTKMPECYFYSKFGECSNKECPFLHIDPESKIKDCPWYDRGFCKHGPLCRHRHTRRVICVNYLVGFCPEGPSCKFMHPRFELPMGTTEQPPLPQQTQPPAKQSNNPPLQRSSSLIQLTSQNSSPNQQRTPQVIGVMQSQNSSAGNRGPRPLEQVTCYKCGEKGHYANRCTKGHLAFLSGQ

| Target | log2 ratio of iodoacetamide-alkyne labeling |
| --- | --- |
| ARF4 C62 (UniProt P18085) | -0.015 |
| VDAC2 C8 (UniProt P45880) | 0.376 |
| TCEA1 C271 (UniProt P23193) | -0.116 |
| HSPA4 C417 (UniProt P34932) | 0.208 |
| ALDOA C202 (UniProt P04075) | -0.0261 |
| UniProt O96017_C385 | 0.227 |
| DNAJB1 C267 (UniProt P25685) | 0.268 |
| MFN2 C348 (UniProt O95140) | -0.0549 |
| PPP2R1B C306 (UniProt P30154) | 0.0579 |
| VDAC2 C13 (UniProt P45880) | 1.11 (active) |
| NSF C11 (UniProt P46459) | 0.206 |
| FXR2 C270 (UniProt P51116) | 0.306 |
| HSPA4L C421 (UniProt O95757) | -0.0563 |
| UniProt O95071_C739 | 0.0375 |
| MAP1B C2065 (UniProt P46821) | 0.623 |
| MAP1B C1814 (UniProt P46821) | 0.438 |
| CAPZB C206 (UniProt P47756) | 0.316 |
| SMC2 C326 (UniProt O95347) | 0.547 |
| UniProt P49591_C438 | 0.0645 |

| Target | log2 ratio of iodoacetamide-alkyne labeling |
| --- | --- |
| RANGAP1 C303 (UniProt P46060) | 0.47 |
| CPSF4 C110 (UniProt O95639) | -0.138 |
| UniProt P49591_C431 | -0.00377 |
| UniProt P41250_C616 | -0.119 |
| GMPS C631 (UniProt P49915) | 0.369 |
| PARP1 C429 (UniProt P09874) | 0.192 |
| JUP C90 (UniProt P14923) | 0.305 |
| NDUFA8 C110 (UniProt P51970) | 1.12 (active) |
| ENO1 C389 (UniProt P06733) | 0.125 |
| CAMLG C123 (UniProt P49069) | 0.308 |
| RPS3 C97 (UniProt P23396) | 2.45 (active) |
| HSP90AA1 C420 (UniProt P07900) | -0.4 |
| EEF2 C651 (UniProt P13639) | 0.0919 |
| IMPDH2 C140 (UniProt P12268) | 1.11 (active) |
| TTK C284 (UniProt P33981) | 0.53 |
| RNH1 C85 (UniProt P13489) | 0.0022 |
| UniProt P0CG30_C105 | -0.204 |
| TMPO C341 (UniProt P42166) | 1.77 (active) |

— the supplement of paper PMC11006884
